Data: PubChem BioAssay (NCI)
This is part of a sample that, as a whole, favours compounds with a hit. Of some 83,000 tested, about 20% had one in any assay.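 A percent growth of 40 corresponds to 60% growth inhibition; 0 means no net growth; -100 means all cells died. Active threshold: below 10.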 Calls of active or inactive are those of the source.

What was measured:
Test in all cases: NCI-60 one-dose screen, 48 h (100 = growth as untreated, 0 = no growth, -100 = all killed)
Conditions in all cases: 10 µM unless noted
NCI-H23 lung = test system: NCI-H23 lung
NCI-H322M lung = test system: NCI-H322M lung
HOP-62 NSCLC = test system: HOP-62 NSCLC
NCI-H460 lung = test system: NCI-H460 lung
HOP-92 NSCLC = test system: HOP-92 NSCLC
NCI-H522 lung = test system: NCI-H522 lung
A549/ATCC NSCLC = test system: A549/ATCC NSCLC
786-0 renal = test system: 786-0 renal
COLO 205 colon = test system: COLO 205 colon
DU-145 prostate = test system: DU-145 prostate
K-562 leukemia = test system: K-562 leukemia
MALME-3M melanoma = test system: MALME-3M melanoma
MDA-MB-231 breast = test system: MDA-MB-231 breast
RXF 393 renal = test system: RXF 393 renal
SF-268 CNS = test system: SF-268 CNS
SF-295 CNS = test system: SF-295 CNS
SF-539 CNS = test system: SF-539 CNS
UACC-257 melanoma = test system: UACC-257 melanoma
M14 melanoma = test system: M14 melanoma
HCT-15 colon = test system: HCT-15 colon

Measured: growth

CCN1C(=O)N(CC)C2Nn3c(s/c(=C\c4ccccc4F)c3=O)=NC21 (stereo not given)
inactive: NCI-H23 lung 41.8% | NCI-H322M lung 59.4% | HOP-62 NSCLC 59.3% | NCI-H460 lung 21.6% | HOP-92 NSCLC 67.5% | NCI-H522 lung 27.5% | A549/ATCC NSCLC 31.6% | 786-0 renal 49.3% | DU-145 prostate 37.4% | K-562 leukemia 15.9% | MALME-3M melanoma 78.4% | MDA-MB-231 breast 35.1% | RXF 393 renal 36.7% | SF-268 CNS 54.9% | SF-295 CNS 14.9% | SF-539 CNS 11.6% | UACC-257 melanoma 65.2% | M14 melanoma 23.3% | HCT-15 colon 26.5%
active: COLO 205 colon 7.99%

Cc1ccc2cc3c(N)c4c(C)ccc(C)c4nc3nc2c1
active: NCI-H522 lung -23.9% | COLO 205 colon -53.3% | K-562 leukemia -18.6% | MALME-3M melanoma -77% | MDA-MB-231 breast 7.18% | SF-295 CNS -45.8% | SF-539 CNS -68% | UACC-257 melanoma -78.8% | M14 melanoma -79.1%
inactive: NCI-H23 lung 89.4% | NCI-H322M lung 72.4% | HOP-62 NSCLC 76.3% | NCI-H460 lung 53% | HOP-92 NSCLC 29.4% | A549/ATCC NSCLC 45.1% | 786-0 renal 54.2% | DU-145 prostate 80.5% | RXF 393 renal 45.1% | SF-268 CNS 17.4% | HCT-15 colon 10.8%

Nc1nc(-c2ccccc2Br)nn1-c1nc2ccccc2s1
inactive: NCI-H23 lung 98% | NCI-H322M lung 105% | HOP-62 NSCLC 105% | NCI-H460 lung 100% | HOP-92 NSCLC 99.6% | NCI-H522 lung 85.6% | A549/ATCC NSCLC 98.4% | 786-0 renal 104% | COLO 205 colon 110% | DU-145 prostate 110% | K-562 leukemia 94.8% | MALME-3M melanoma 105% | MDA-MB-231 breast 101% | RXF 393 renal 104% | SF-268 CNS 97.4% | SF-295 CNS 102% | SF-539 CNS 99.6% | UACC-257 melanoma 89% | M14 melanoma 98.3% | HCT-15 colon 97.2%

Nc1ncnc(N)c1NC(=O)c1ccc(OCc2ccccc2)cc1
inactive: NCI-H23 lung 105% | NCI-H322M lung 100% | HOP-62 NSCLC 104% | NCI-H460 lung 107% | HOP-92 NSCLC 106% | NCI-H522 lung 91.3% | A549/ATCC NSCLC 103% | 786-0 renal 104% | COLO 205 colon 103% | DU-145 prostate 111% | K-562 leukemia 105% | MALME-3M melanoma 102% | MDA-MB-231 breast 104% | RXF 393 renal 107% | SF-268 CNS 104% | SF-295 CNS 103% | SF-539 CNS 95.5% | UACC-257 melanoma 104% | M14 melanoma 108% | HCT-15 colon 99.5%

O=C(NC1CCCCC1)C(c1cccs1)N(CCc1ccccc1)C(=O)c1ccco1 (stereo not given)
active: MALME-3M melanoma -11.2%
inactive: NCI-H23 lung 86.1% | NCI-H322M lung 96.5% | HOP-62 NSCLC 90.6% | NCI-H460 lung 103% | HOP-92 NSCLC 75.5% | NCI-H522 lung 65.2% | A549/ATCC NSCLC 92.2% | 786-0 renal 91.1% | COLO 205 colon 96.1% | DU-145 prostate 103% | K-562 leukemia 82.8% | MDA-MB-231 breast 98.5% | RXF 393 renal 97.3% | SF-268 CNS 92.6% | SF-295 CNS 84.7% | SF-539 CNS 90.9% | UACC-257 melanoma 98.6% | M14 melanoma 93.7% | HCT-15 colon 93.4%

COc1ccccc1N1C(=N)S/C(=C\c2ccc(OCc3ccccc3F)cc2)C1=O
inactive: NCI-H23 lung 79.8% | NCI-H322M lung 81.6% | HOP-62 NSCLC 98.8% | NCI-H460 lung 77.4% | HOP-92 NSCLC 81.1% | NCI-H522 lung 65.7% | A549/ATCC NSCLC 80.3% | 786-0 renal 87.9% | COLO 205 colon 112% | DU-145 prostate 102% | K-562 leukemia 62.2% | MALME-3M melanoma 118% | MDA-MB-231 breast 51.4% | RXF 393 renal 65.8% | SF-268 CNS 82% | SF-295 CNS 95.1% | SF-539 CNS 106% | UACC-257 melanoma 90.9% | M14 melanoma 70.7% | HCT-15 colon 81.3%

COc1cc(NC(=O)CCSc2nc3ccccc3c(=O)n2Cc2ccccc2)cc(OC)c1OC
active: NCI-H522 lung 4.12%
inactive: NCI-H23 lung 89.7% | NCI-H322M lung 75.8% | HOP-62 NSCLC 92.8% | NCI-H460 lung 94.6% | HOP-92 NSCLC 54.5% | A549/ATCC NSCLC 72.7% | 786-0 renal 83.4% | COLO 205 colon 118% | DU-145 prostate 97.5% | K-562 leukemia 81.2% | MALME-3M melanoma 82% | MDA-MB-231 breast 64.9% | RXF 393 renal 92.3% | SF-268 CNS 81.9% | SF-295 CNS 75.3% | SF-539 CNS 72.9% | UACC-257 melanoma 89.5% | M14 melanoma 94.7% | HCT-15 colon 92.5%

O=C1C(Cl)=C(NCc2ccco2)C(=O)c2ccccc21
inactive: NCI-H23 lung 37.3% | NCI-H322M lung 115% | HOP-62 NSCLC 37% | NCI-H460 lung 54.5% | HOP-92 NSCLC 103% | NCI-H522 lung 75.9% | A549/ATCC NSCLC 47.4% | 786-0 renal 113% | COLO 205 colon 84.8% | DU-145 prostate 15.6% | K-562 leukemia 70.6% | MALME-3M melanoma 54.6% | MDA-MB-231 breast 68.1% | RXF 393 renal 101% | SF-268 CNS 103% | SF-295 CNS 75.8% | SF-539 CNS 115% | UACC-257 melanoma 58.7% | M14 melanoma 77.4% | HCT-15 colon 81.3%

CCCCC1CCc2cccc3c(SCC(=O)N(C)c4ccc(Cl)cc4)cc[n+]1c23 (stereo not given)
inactive: NCI-H23 lung 98.9% | NCI-H322M lung 110% | HOP-62 NSCLC 107% | NCI-H460 lung 109% | HOP-92 NSCLC 127% | NCI-H522 lung 97.5% | A549/ATCC NSCLC 106% | 786-0 renal 106% | COLO 205 colon 108% | DU-145 prostate 108% | K-562 leukemia 91.5% | MALME-3M melanoma 106% | MDA-MB-231 breast 109% | RXF 393 renal 128% | SF-268 CNS 113% | SF-295 CNS 106% | SF-539 CNS 110% | UACC-257 melanoma 110% | M14 melanoma 105% | HCT-15 colon 110%

O=NN(C(=O)NC1CCC(C(=O)O)CC1)C1CCC(C(=O)O)CC1 (stereo not given)
inactive: NCI-H23 lung 106% | NCI-H322M lung 107% | HOP-62 NSCLC 104% | NCI-H460 lung 107% | HOP-92 NSCLC 98.8% | NCI-H522 lung 98.7% | A549/ATCC NSCLC 106% | 786-0 renal 107% | COLO 205 colon 115% | DU-145 prostate 112% | K-562 leukemia 95% | MALME-3M melanoma 104% | MDA-MB-231 breast 103% | RXF 393 renal 106% | SF-268 CNS 107% | SF-295 CNS 107% | SF-539 CNS 103% | UACC-257 melanoma 96.7% | M14 melanoma 104% | HCT-15 colon 96.3%

Clc1ccc(COc2ccc(Nc3ncnc4onc(-c5ccccc5)c34)cc2)cc1
inactive: NCI-H23 lung 87.1% | NCI-H322M lung 82.8% | HOP-62 NSCLC 91.2% | NCI-H460 lung 61% | HOP-92 NSCLC 82.9% | NCI-H522 lung 71.3% | A549/ATCC NSCLC 82.8% | 786-0 renal 90.7% | COLO 205 colon 93.5% | DU-145 prostate 72.7% | K-562 leukemia 89.9% | MALME-3M melanoma 92.7% | MDA-MB-231 breast 76.5% | RXF 393 renal 95.5% | SF-268 CNS 89.2% | SF-295 CNS 93.7% | SF-539 CNS 97% | UACC-257 melanoma 85.6% | M14 melanoma 76% | HCT-15 colon 84.2%

O=C1c2cc(I)ccc2Oc2cc([N+](=O)[O-])ccc2N1c1ccc(Cl)cc1F
inactive: NCI-H23 lung 87.7% | NCI-H322M lung 93.4% | HOP-62 NSCLC 89.9% | NCI-H460 lung 90.4% | HOP-92 NSCLC 88.3% | NCI-H522 lung 65.7% | A549/ATCC NSCLC 78.2% | 786-0 renal 98% | COLO 205 colon 106% | DU-145 prostate 97.9% | K-562 leukemia 49.4% | MALME-3M melanoma 84.9% | MDA-MB-231 breast 78.4% | RXF 393 renal 99% | SF-268 CNS 79.1% | SF-295 CNS 92% | SF-539 CNS 92.8% | UACC-257 melanoma 94.1% | M14 melanoma 97.7% | HCT-15 colon 57.4%

CN1C(=O)N(C)C2C1NN=c1s/c(=C\c3ccc(Cl)cc3Cl)c(=O)n12 (stereo not given)
active: NCI-H460 lung 3.01% | COLO 205 colon 1.82% | DU-145 prostate 5.98% | K-562 leukemia 7.76% | SF-539 CNS 1.09% | M14 melanoma 7.37%
inactive: NCI-H23 lung 29% | NCI-H322M lung 38.3% | HOP-62 NSCLC 54.3% | HOP-92 NSCLC 97.6% | NCI-H522 lung 17.5% | A549/ATCC NSCLC 25.1% | 786-0 renal 24% | MALME-3M melanoma 62.4% | MDA-MB-231 breast 30.4% | RXF 393 renal 16.2% | SF-268 CNS 31.6% | SF-295 CNS 17.4% | UACC-257 melanoma 75.8% | HCT-15 colon 15.8%

COc1ccc(C2C3=C(COC3=O)N(CCO)c3cc4c(cc32)CCC4)cc1 (stereo not given)
inactive: NCI-H23 lung 87.2% | NCI-H322M lung 96.2% | HOP-62 NSCLC 51.5% | NCI-H460 lung 25.9% | HOP-92 NSCLC 70.8% | NCI-H522 lung 37.8% | A549/ATCC NSCLC 46.6% | 786-0 renal 54.8% | COLO 205 colon 52.1% | DU-145 prostate 78.5% | K-562 leukemia 24% | MALME-3M melanoma 64.7% | MDA-MB-231 breast 70.9% | RXF 393 renal 30.5% | SF-268 CNS 74.5% | SF-295 CNS 16.3% | SF-539 CNS 57.2% | UACC-257 melanoma 57.1% | M14 melanoma 38% | HCT-15 colon 37.3%

COC(=O)/C(CCC=C(C)C)=C1\[C@@H](OC(C)=O)C[C@@]2(C)[C@H]1CC(=O)N[C@H]1[C@@]3(C)CCNC(=O)[C@@H](C)[C@@H]3CC[C@@]12C
inactive: NCI-H23 lung 99.2% | NCI-H322M lung 98.3% | HOP-62 NSCLC 106% | NCI-H460 lung 109% | HOP-92 NSCLC 106% | NCI-H522 lung 96.6% | A549/ATCC NSCLC 106% | 786-0 renal 96.2% | COLO 205 colon 109% | DU-145 prostate 107% | K-562 leukemia 101% | MALME-3M melanoma 101% | MDA-MB-231 breast 102% | RXF 393 renal 112% | SF-268 CNS 101% | SF-295 CNS 101% | SF-539 CNS 103% | UACC-257 melanoma 104% | M14 melanoma 98.5% | HCT-15 colon 106%
